The target in one experiment is Albumin (Bos taurus) (UniProt P02769). The experiment can be described thus: bovine serum albumin binders on microarray, profiling panel, artefact control for SMM control protein annotation, biochemical, small-molecule microarray, Alexa647 label, 635/667 nm fluorescence (AID 1118).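 Note: score merges 667 nm emission intensity and signal-to-noise per printed compound spot.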 The settings on record: BSA-A647 binding, fluorescence 635 nm, higher = more signal.
Experiment [1] in a line: small-molecule microarray binders of probe aXIP, primary screen, biochemical, NeuroSMM set, 635/667 nm fluorescence (AID 1119).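 Note: probe is the protein aXip251-270 applied at 1 µg/mL to compound-printed slides; binding of probe to printed compounds measured as 667 nm fluorescence plus signal to noise.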 The settings on record: higher = more signal, called active from +8 up or from −8 down.
Experiment [2] is described as follows: small-molecule binders of probe aNOTCH3, primary screen, biochemical, small-molecule microarray, 635/667 nm fluorescence (AID 1120).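 Note: probe is a biotin-tagged antibody raised against NOTCH3 rather than NOTCH3 protein; score merges spot fluorescence near 667 nm with spot signal to noise.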 The settings on record: higher = more signal.
Experiment [3] is described as follows: small-molecule binders of probe aNOTCH2, primary screen, biochemical, small-molecule microarray, 635/667 nm fluorescence (AID 1121).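 Note: score merges feature fluorescence read at 667 nm with its signal to noise.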 The following applies: higher = more signal.
In experiment [4] the target is Carbonic anhydrase 2 (Homo sapiens) (UniProt P00918). Description: CAII small-molecule binders, profiling panel, biochemical, small-molecule microarray, Alexa647-labelled CAII (AID 1122). The following applies: CAII-A647 binding fluorescence, higher = more signal.
Experiment [5] in a line: COS7 lysate on small-molecule microarray, probe aHis, 635 nm (AID 1123).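 Note: z-score combines 667nm fluorescence intensity with signal-to-noise per printed compound spot.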 The settings on record: COS7 cell lysate, fluorescence, higher = more signal.
Experiment [6] is described as follows: compound binding in COS7 lysate, probe aLAP1, primary screen, cell lysate, small-molecule microarray (AID 1124).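 Note: lysate comes from COS7 cells expressing LAP1 and is applied at 0.3 µg/mL; score merges spot fluorescence near 667 nm with signal-to-noise over triplicate slides.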 The following applies: probe aLAP1, fluorescence, higher = more signal.
The test system of another experiment is Sam68 (KHDRBS1). Description: Sam68 small-molecule binders, primary screen, biochemical, small-molecule microarray, 635 nm fluorescence (AID 1125).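 Note: score merges 667 nm channel intensity with signal to noise over triplicate slides.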 The settings on record: small-molecule microarray binding, higher = more signal.
Experiment [7] concerns Chordin-like protein 2 (CHRDL2). The experiment can be described thus: CHRDL2 small-molecule binders, primary screen, biochemical, small-molecule microarray, 635 nm fluorescence (AID 1126).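 Note: printed compound slides probed with Chrdl2 protein at 4 µg/mL for 1 h at 4 C; score merges 667 nm emission intensity with signal to noise over three replicate slides.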 The following applies: small-molecule microarray binding, fluorescence 635 nm; higher = more signal.
The target in experiment [8] is Concanavalin-A (Canavalia ensiformis) (UniProt P02866). Description: ConA small-molecule binders, primary screen, artefact control for SMM control protein annotation, biochemical, small-molecule microarray, Alexa647 label, 635 nm (AID 1127).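 Note: z combines 667 nm emission intensity with signal-to-noise across three replicate slides.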 The following applies: ConA-A647 binding fluorescence, higher = more signal.
Experiment [9] can be described thus: anti-His antibody binders, primary screen, artefact control for SMM control protein annotation, biochemical, small-molecule microarray, 635 nm fluorescence (AID 1128).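 Note: score merges feature fluorescence with signal-to-noise for each printed compound spot.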 The settings on record: anti-His Alexa647 antibody binding, higher = more signal.
For experiment [10], the system named is Human papillomavirus type 1a E7 protein (residues 1-88). The experiment can be described thus: HPV1a E7 small-molecule binders, primary screen, biochemical, small-molecule microarray, residues 1-88, 635 nm (AID 1129). The following applies: small-molecule microarray binding, fluorescence 635 nm; higher = more signal.
Experiment [11] addresses Focal adhesion kinase 1 (Homo sapiens) (UniProt Q05397). Description: small-molecule microarray binders of FAK, primary screen, biochemical, 635/667 nm fluorescence, BSA, DTT (AID 1130).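 Note: composite of spot emission at 667 nm and signal to noise over triplicate slides.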 The following applies: PTK2 binding, 635 nm fluorescence, higher = more signal.
The subject of experiment [12] is Fibrinogen (Alexa647-labelled). Description: fibrinogen binders on compound microarrays, profiling panel, artefact control for SMM control-protein annotation, biochemical, small-molecule microarray, 635/667 nm fluorescence (AID 1131).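 Note: z-score merges 667 nm fluorescence with per-spot signal-to-noise over triplicate slides.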 The following applies: fibrinogen-A647 binding fluorescence, higher = more signal.
Experiment [13] has as its target Follistatin (Homo sapiens) (UniProt P19883). The experiment can be described thus: follistatin binders on small-molecule microarrays, primary screen, biochemical, small-molecule microarray, 635/667 nm fluorescence (AID 1132). The following applies: FST binding, 635 nm fluorescence, higher = more signal.
The target of experiment [14] is Fibroblast growth factor 2 (Homo sapiens) (UniProt P09038). The experiment can be described thus: FGF2 binders on small-molecule microarrays, primary screen, biochemical, small-molecule microarray, 635/667 nm fluorescence (AID 1133). The following applies: small-molecule microarray binding, FGF2, fluorescence 635/667; higher = more signal.
Experiment [15] in a line: mitochondrial membrane potential change in A549 cells, profiling panel, cell-based, JC-1 fluorescence, basal, 24 h, 100 nL (AID 1138).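 Note: A549 lung adenocarcinoma cells under basal conditions with no added stimulus; test concentration not given here.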 The settings on record: higher = more signal.
A further experiment concerns Lefty1. The experiment can be described thus: Lefty1 binders on small-molecule microarrays, primary screen, biochemical, small-molecule microarray, 635/667 nm fluorescence (AID 1139). The following applies: small-molecule microarray binding, fluorescence 635/667; higher = more signal.
Experiment [16] deals with wheat germ agglutinin (Triticum aestivum), Alexa647-labelled. Description: wheat germ agglutinin binders on compound microarrays, profiling panel, artefact control for SMM control-protein annotation, biochemical, small-molecule microarray, 635/667 nm fluorescence (AID 1140).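 Note: score merges 667 nm feature emission with signal to noise over triplicate slides.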 The following applies: WGA-A647 binding, 635 nm fluorescence, higher = more signal.
The target in experiment [17] is Luciferin 4-monooxygenase (Photinus pyralis) (UniProt P08659). The experiment can be described thus: firefly luciferase enzyme inhibitors, primary screen, biochemical, luminescence, purified enzyme, 2006 set (AID 1141).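 Note: cell-free assay with purified firefly luciferase at 100 ng per well in PBS; test concentration not given here.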 The settings on record: SteadyGlo luminescence, 30 min, higher = more signal, called active from +8 up or from −8 down.

The source made the active and inactive calls.

Follistatin (Homo sapiens), sequence (P19883 whole entry, looked up): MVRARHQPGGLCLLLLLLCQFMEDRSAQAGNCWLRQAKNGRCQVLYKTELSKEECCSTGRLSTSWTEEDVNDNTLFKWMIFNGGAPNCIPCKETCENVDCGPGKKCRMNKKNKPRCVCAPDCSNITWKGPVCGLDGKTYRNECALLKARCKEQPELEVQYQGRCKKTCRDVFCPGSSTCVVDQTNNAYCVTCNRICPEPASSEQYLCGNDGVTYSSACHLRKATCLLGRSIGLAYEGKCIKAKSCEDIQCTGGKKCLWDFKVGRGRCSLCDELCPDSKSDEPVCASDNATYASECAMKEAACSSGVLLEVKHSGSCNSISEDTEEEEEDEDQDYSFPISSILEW
Focal adhesion kinase 1 (Homo sapiens), sequence (Q05397 whole entry, looked up): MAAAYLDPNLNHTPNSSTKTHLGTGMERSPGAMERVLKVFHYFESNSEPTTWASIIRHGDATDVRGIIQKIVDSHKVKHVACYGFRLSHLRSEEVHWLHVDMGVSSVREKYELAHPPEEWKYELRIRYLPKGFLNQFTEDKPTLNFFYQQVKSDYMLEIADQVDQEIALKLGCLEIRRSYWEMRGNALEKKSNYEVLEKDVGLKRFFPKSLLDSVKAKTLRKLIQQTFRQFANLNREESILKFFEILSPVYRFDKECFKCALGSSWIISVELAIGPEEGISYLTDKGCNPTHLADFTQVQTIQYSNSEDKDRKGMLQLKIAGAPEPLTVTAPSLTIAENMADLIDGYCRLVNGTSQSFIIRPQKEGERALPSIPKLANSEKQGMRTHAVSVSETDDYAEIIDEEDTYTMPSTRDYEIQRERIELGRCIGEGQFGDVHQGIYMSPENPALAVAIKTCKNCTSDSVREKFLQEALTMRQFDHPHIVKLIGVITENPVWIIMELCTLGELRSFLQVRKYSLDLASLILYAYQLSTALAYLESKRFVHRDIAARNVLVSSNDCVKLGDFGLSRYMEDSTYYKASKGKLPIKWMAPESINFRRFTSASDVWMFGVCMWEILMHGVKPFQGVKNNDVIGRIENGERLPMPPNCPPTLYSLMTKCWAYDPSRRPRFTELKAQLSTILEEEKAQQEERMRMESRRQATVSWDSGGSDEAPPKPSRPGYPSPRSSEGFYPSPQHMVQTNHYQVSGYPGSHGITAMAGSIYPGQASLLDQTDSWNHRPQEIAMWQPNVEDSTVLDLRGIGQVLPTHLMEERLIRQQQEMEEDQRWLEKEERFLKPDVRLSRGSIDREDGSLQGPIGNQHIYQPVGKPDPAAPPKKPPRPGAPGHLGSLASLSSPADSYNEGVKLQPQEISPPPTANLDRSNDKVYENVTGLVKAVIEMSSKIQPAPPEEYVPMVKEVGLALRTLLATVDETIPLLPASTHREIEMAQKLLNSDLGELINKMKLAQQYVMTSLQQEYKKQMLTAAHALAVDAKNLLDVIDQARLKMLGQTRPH
Fibroblast growth factor 2 (Homo sapiens), sequence (P09038 whole entry, looked up): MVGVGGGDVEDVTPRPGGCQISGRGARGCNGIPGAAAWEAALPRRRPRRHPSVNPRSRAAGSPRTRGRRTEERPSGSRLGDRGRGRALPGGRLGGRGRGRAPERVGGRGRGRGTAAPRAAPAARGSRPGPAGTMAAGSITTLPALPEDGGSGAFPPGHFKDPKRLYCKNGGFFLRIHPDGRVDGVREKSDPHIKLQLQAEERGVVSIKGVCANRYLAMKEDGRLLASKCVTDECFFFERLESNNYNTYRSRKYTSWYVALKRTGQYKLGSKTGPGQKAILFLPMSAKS
Concanavalin-A (Canavalia ensiformis), sequence (P02866 whole entry, looked up): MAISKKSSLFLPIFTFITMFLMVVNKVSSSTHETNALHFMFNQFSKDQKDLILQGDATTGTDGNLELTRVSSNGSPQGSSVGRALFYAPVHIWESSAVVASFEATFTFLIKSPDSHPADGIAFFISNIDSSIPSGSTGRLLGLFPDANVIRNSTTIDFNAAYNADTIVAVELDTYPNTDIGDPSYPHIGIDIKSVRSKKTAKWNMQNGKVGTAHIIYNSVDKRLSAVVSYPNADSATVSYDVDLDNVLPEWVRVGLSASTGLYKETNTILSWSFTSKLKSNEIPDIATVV
Albumin (Bos taurus), sequence (P02769 whole entry, looked up): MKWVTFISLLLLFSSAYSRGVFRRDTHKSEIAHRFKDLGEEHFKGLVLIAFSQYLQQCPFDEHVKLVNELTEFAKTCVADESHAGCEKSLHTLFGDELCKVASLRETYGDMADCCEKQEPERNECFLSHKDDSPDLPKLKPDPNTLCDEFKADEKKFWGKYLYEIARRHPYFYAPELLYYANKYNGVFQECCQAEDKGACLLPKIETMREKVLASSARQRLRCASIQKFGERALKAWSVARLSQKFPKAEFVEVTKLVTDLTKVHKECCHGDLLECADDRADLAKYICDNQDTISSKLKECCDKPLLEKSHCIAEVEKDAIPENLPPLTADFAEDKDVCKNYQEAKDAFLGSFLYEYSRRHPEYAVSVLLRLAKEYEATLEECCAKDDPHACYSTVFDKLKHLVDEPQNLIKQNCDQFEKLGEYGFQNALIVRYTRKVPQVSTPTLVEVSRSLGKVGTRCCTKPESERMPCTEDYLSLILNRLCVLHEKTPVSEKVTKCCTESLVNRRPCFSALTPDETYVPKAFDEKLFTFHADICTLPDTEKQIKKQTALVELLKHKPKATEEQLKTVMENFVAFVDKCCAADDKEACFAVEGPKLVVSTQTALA
Luciferin 4-monooxygenase (Photinus pyralis), sequence (P08659 whole entry, looked up): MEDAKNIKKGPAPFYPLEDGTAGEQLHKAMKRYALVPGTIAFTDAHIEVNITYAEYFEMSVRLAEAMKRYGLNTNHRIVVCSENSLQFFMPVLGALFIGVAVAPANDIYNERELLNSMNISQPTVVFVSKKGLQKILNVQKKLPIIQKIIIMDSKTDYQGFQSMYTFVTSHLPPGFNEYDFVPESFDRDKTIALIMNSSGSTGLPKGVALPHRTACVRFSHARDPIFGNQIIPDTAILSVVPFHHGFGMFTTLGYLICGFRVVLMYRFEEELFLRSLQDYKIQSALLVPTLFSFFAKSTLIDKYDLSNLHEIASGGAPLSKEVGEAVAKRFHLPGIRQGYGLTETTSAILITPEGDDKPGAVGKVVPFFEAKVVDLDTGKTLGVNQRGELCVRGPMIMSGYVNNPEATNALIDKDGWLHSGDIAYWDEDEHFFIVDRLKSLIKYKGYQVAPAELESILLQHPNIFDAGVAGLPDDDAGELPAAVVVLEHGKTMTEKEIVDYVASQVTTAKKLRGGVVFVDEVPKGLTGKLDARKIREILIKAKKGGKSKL

With `CCOC(=O)C1=C[C@@H](C(C)C)N(S(=O)(=O)c2ccc(C)cc2)[C@H]1c1ccc(C(C)C)cc1`, the composite z-score is 0.822 with Albumin (Bos taurus); 0.0538 in experiment [2]; -0.0148 in [3]; 0.39 in [4]; 1.81 in experiment [5]; 0.586 in experiment [6]. Moreover, the composite z-score in the experiment with Sam68 (KHDRBS1) was 1.31; in experiment [7], 0.241; in experiment [8] it was 1.07; in [9], 0.408; in experiment [10] it was 1.15; in experiment [11], 1.54. The composite z-score in experiment [12] is 0.915; in [13], 1.23; in experiment [14], -0.067; with Lefty1 it was 0.752; in experiment [16] it was 0.734. The composite Z-score in [1] was 0.376 (inactive). Also, the z-score in experiment [15] was 2.96; in experiment [17], 2.41 (inactive).
With `O=C(CS)NCCCCCCNC(=O)[C@@H]1C[C@@H]2C(=O)N3CCC[C@H]3C(=O)N2[C@@H]1c1ccc(O)cc1`, the composite z-score with Albumin (Bos taurus) was -0.766; in experiment [2], -0.273; in experiment [3] it was -0.116; in experiment [4], 0.645; in experiment [5] it was 2.88; in experiment [6] it was 0.827. Also, the composite z-score was 0.5 with Sam68 (KHDRBS1); 0.361 in [7]; 0.443 in experiment [8]; 3.73 in experiment [9]; 1.21 in [10]; 0.887 in experiment [11]. The composite z-score in [12] is -0.627; in experiment [13], 1.16; in [14], 1.13; with Lefty1, -0.686; in [16], -0.462. Further, in [1], the composite Z-score was 3.04 (inactive). Besides, the z-score was -1.13 in [15] and -0.315 (inactive) in experiment [17].
For the compound `COC(=O)[C@@]1(Cc2ccc(OC)cc2)[C@H]2c3cc(C(=O)N4CCCC4)n(CCc4c[nH]c5cc(F)ccc45)c3C[C@H]2CN1C(=O)c1ccccc1`, the composite z-score with Albumin (Bos taurus) was 0.957; in [2], 0.127; in experiment [3], 0.0064; in experiment [4], 0.714; in experiment [5], 3.24; in experiment [6] it was 0.959. Also, the composite z-score is 1.29 in the experiment on Sam68 (KHDRBS1); -0.703 in experiment [7]; 0.871 in experiment [8]; 1.46 in [9]; 1.25 in [10]; 0.861 in experiment [11]. Moreover, the composite z-score came to 0.994 in [12]; 1.23 in experiment [13]; 0.303 in [14]; 0.0312 with Lefty1; 1.18 in experiment [16]. In addition, in experiment [1], the composite Z-score was -0.0378 (inactive). The z-score is 0.509 in experiment [15] and 0.378 (inactive) in [17].
For `COc1ccc(C#Cc2ccc3c(c2)[C@]2(C(=O)N3)[C@H](c3ccc(O)cc3)N3[C@H](c4ccccc4)[C@H](c4ccccc4)OC(=O)[C@H]3[C@@H]2C(=O)N2CCCCCCC2)cc1`, the composite z-score amounted to 0.814 with Albumin (Bos taurus); 1.84 in experiment [2]; 0.939 in experiment [3]; 0.504 in [4]; 3.27 in [5]; 0.998 in experiment [6]. Moreover, the composite z-score was determined as 1.31 in the experiment with Sam68 (KHDRBS1); 1.23 in [7]; 1.14 in experiment [8]; 0.477 in experiment [9]; 1.22 in experiment [10]; 0.75 in experiment [11]. The composite z-score in experiment [12] is 0.702; in experiment [13], 1.49; in experiment [14], 1.02; in the experiment with Lefty1 it was 1.61; in experiment [16], 1.35. Besides, the composite Z-score in [1] was 5.12 (inactive). In addition, the z-score in [15] was -0.067; in [17], -1.78 (inactive).
For `C=C(CCCC)/C(=C/C[C@H](OC(C)=O)c1ccc(CO)o1)c1cnc2ccccc2c1`, the composite z-score with Albumin (Bos taurus) was 0.475; in experiment [2] it was 0.0282; in experiment [3] it was -0.14; in [4], 0.73; in [5], 0.612; in experiment [6], -0.193. Besides, the composite z-score with Sam68 (KHDRBS1) is 1.05; in experiment [7], 0.968; in [8] it was 0.931; in [9] it was 0.867; in experiment [10], 1.18; in [11], -0.0622. The composite z-score in [12] amounted to 0.713; in experiment [13], 1.27; in experiment [14], 1.18; in the experiment with Lefty1, 1.29; in [16], 1.18. For the same compound, in experiment [1], the composite Z-score was -1.16 (inactive). The z-score is -0.566 in experiment [15] and -1.88 (inactive) in experiment [17].
`O=C(OCCF)C1=CCC(c2cccc(Cl)c2)O1` (stereo not given): the composite z-score in the experiment with Albumin (Bos taurus) is 0.374; in experiment [2], -0.191; in [3] it was -0.199; in experiment [4], 0.593; in [5] it was 0.751; in experiment [6] it was 0.142. In addition, the composite z-score with Sam68 (KHDRBS1) was 0.748; in experiment [7], -0.165; in [8], 0.532; in [9], 0.1; in [10], 0.628; in experiment [11] it was 0.475. Also, the composite z-score in experiment [12] is -0.137; in experiment [13] it was 0.134; in experiment [14], -0.211; in the experiment on Lefty1, -0.217; in experiment [16] it was 0.177. For the same compound, the composite Z-score in experiment [1] was 0.13 (inactive). In addition, the z-score was -0.218 in experiment [15] and 0.08 (inactive) in experiment [17].
Consider `CCOC(=O)C1=CCC(C(C)(C)C)N(S(=O)(=O)c2ccc(C)cc2)C1` (stereo not given), for which the composite z-score with Albumin (Bos taurus) was 0.815; in experiment [2] it was 0.34; in experiment [3], -0.0196; in experiment [4], 0.623; in experiment [5], 2.45; in experiment [6] it was 0.368. Also, the composite z-score was found to be 1.32 in the experiment on Sam68 (KHDRBS1); 0.825 in experiment [7]; 1.1 in experiment [8]; 0.992 in experiment [9]; 1.26 in [10]; 0.225 in experiment [11]. Moreover, the composite z-score in [12] amounted to 1.01; in experiment [13], 1.29; in experiment [14], 1.39; in the experiment with Lefty1 it was 1; in experiment [16], 0.722. Further, the composite Z-score in experiment [1] was -0.427 (inactive). For the same compound, the z-score is 0.363 in experiment [15] and 0.916 (inactive) in [17].
Consider `COCCOC(=O)N1C(=O)[C@@]2(c3cc(C#CCC(C(=O)OC)C(=O)OC)ccc31)[C@H](c1ccccc1OCCO)N1[C@H](c3ccccc3)[C@H](c3ccccc3)OC(=O)[C@H]1[C@@H]2C(=O)N1CCc2cc(OC)c(OC)cc2C1`, for which the composite z-score with Albumin (Bos taurus) was 0.534; in experiment [2], 0.134; in experiment [3], -0.16; in [4] it was 0.45; in experiment [5], 0.833; in experiment [6], 0.211. For the same compound, the composite z-score amounted to 1.29 with Sam68 (KHDRBS1); 0.787 in experiment [7]; 1.16 in experiment [8]; 0.89 in experiment [9]; 1.19 in experiment [10]; 1.33 in [11]. Moreover, the composite z-score amounted to 0.938 in experiment [12]; 1.41 in [13]; 1.49 in experiment [14]; 1.47 with Lefty1; 0.784 in experiment [16]. Also, the composite Z-score in experiment [1] was 0.405 (inactive). Moreover, the z-score in experiment [15] is -0.978; in experiment [17], -0.882 (inactive).
